Data published in PubChem BioAssay (NCI).
About 83,000 compounds went through this panel and 20% of them were active in at least one assay; those are over-represented in the sample as a whole.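 Interpretation: 100, growth as untreated; towards 0, rising growth inhibition; 0, no net growth; 0 to -100, cell death. Compounds scoring below 10 were considered active.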 A number with no mark means an inactive call. Activity calls are given as the source filed them.

System: UACC-62 melanoma
Assay: NCI-60 one-dose screen, 48 h (100 = growth as untreated, 0 = no growth, -100 = all killed)
Conditions: 10 µM unless noted
Protocol: Growth inhibition of the UACC-62 human tumor cell line is measured as a screen for anti-cancer activity. Cells are grown in 96 well plates and exposed to the test compound for 48 hours. Compounds are tested at a single concentration, which is 10^-5 M for most compounds. The reported endpoint is percent growth (GI% or GIPRCNT), where numbers from 0 - 100% represent growth inhibition, and numbers from -100% - 0 represent cell death. For example, a value of 40 represents 60% growth inhibition. A value of 0 means no net growth occurred over the course of the experiment. A value of -40 indicates 40% of cells at the beginning of the experiment died by the end of the experiment. A value of -100 means all cells are dead at the end of the experiment.
NCI-60 Human Tumor Cell Lines Screen was performed using the standard one-dose NCI protocol, which is described in more detail at https://dtp.cancer.gov/discovery_development/nci-60/default.htm.
Compounds with GIPRCNT values below 10 were considered active. Activity score was based on GIPRCNT using the following formula: […]
Score is 0 for GIPRCNT values of 100 or above, 50 for GIPRCNT values of 0, and 100 for GIPRCNT values of -100.

SMILES | growth
C=C(C)[C@@H]1CC[C@]2(C(=O)O)CC[C@]3(C)[C@H](CC[C@@H]4[C@@]5(C)C[C@@H](CC#Cc6ccc(Br)cc6)C(=O)C(C)(C)[C@@H]5CC[C@]43C)[C@@H]12 | -29% (active)
CCNC(=O)c1[nH]cc(-c2ccc(OC)cc2)c1-c1cc(OC)c(OC)c(OC)c1 | 27%
Cc1cc2cc3cc(C)c(N)cc3[n+](C)c2cc1N | 33%
COc1cc(-c2cc(=O)oc3cc(O)ccc23)c(OC)c2c1OCO2 | 74.3%
Clc1ccc2c(c1)c(-c1ccccc1)nc1nncn12 | 113%
CCCOc1nc(SCCC)nc2c1cnn2-c1ccccc1 | 86.8%
Nc1nc(N)nc(NCc2ccccc2)n1 | 101%
CN1C(=O)N(C)[C@H]2NC(NN)=N[C@H]21 | 101%
O=C1Nc2ccccc2/C1=N/c1nc(-c2ccc(Cl)cc2)cs1 | 61%
Nc1nc(SN=Nc2ccc(S(N)(=O)=O)cc2)c2[nH]cnc2n1 | 0.536% (active)
CC(C)(C#N)N1CCN(c2ccccc2Cl)CC1 | 112%
O=c1[nH]c(=O)[nH]c(=S)[nH]1 | 96.1%
COc1ccc(-c2nc(SCC(C)C)nc(N/N=C(/C)c3ccc(OC)c(OC)c3)c2C#N)cc1 | 81.2%
CNC(=O)NCC1OC(n2cnc3c(NC(=O)Nc4ccccc4)ncnc32)C(O[Si](C)(C)C(C)(C)C)C1O[Si](C)(C)C(C)(C)C (stereo not given) | 41.9%
COc1ccc(-c2nc(N/N=C/c3c[nH]c4ccccc34)nc(N3CCOCC3)c2C#N)cc1 | 106%
COc1ccc(-c2nc(N=Nc3c(O)[nH]c4ccccc34)nc(N3CCOCC3)c2C#N)cc1 | 50.3%
COc1cc2ncnc(Nc3ccc(C(=O)/C=C/c4ccc(C(F)(F)F)cc4F)cc3)c2cc1OC | 100%
CN1CCN(C(=O)[C@]2(C)CC[C@]3(C)CC[C@]4(C)C(=CC(=O)[C@@H]5[C@@]6(C)CCC(=O)NC(C)(C)[C@@H]6CC[C@]54C)[C@@H]3C2)CC1 | 97.3%
COc1cc(CNC(=O)CCCCC[P+](c2ccccc2)(c2ccccc2)c2ccccc2)c(OC)c2c1OCO2 | 41.8%
Nc1c(C(=O)Nc2ccc(Cl)cc2)cc(-c2nc3ccccc3s2)c(=O)n1NS(=O)(=O)c1ccc(Cl)cc1 | 89.8%

SMILES | growth
CCCCCCCCCCCCCCCC(=O)OC[C@@]1(O)C[C@@]23CC[C@@H]4C(C)(C)[C@H](O)CC[C@@]4(C)[C@@H]2CC[C@H]1C3 | 100%
Cc1ccc(C(c2c(O)c3cc(Br)ccc3[nH]c2=O)c2c(O)c3cc(Br)ccc3[nH]c2=O)cc1 | 63.2%
O=C(Nc1ccc2ncnc(Nc3ccc(Oc4cccc(F)c4)c(Cl)c3)c2c1)c1ccc(CN2CCOCC2)cc1 | 53.5%
CC(=O)c1c[nH]c2ccc(-c3ccnc(Nc4ccc(NC(=O)c5cccc(F)c5)c(CN5CCOCC5)c4)n3)cc12 | -41.2% (active)
COc1cc2nc(-c3ccc(C#N)cc3)[nH]c(=O)c2cc1OC | 87.8%
COc1cc(C(=O)c2cnc(-c3ccc4cc[nH]c4c3)[nH]2)cc(OC)c1OC | 29.4%
COc1ccc(Cn2nc(-c3cc(OC)c(OC)c(OC)c3)c3c2CCc2cnoc2-3)cc1OC | 51.1%
CC(=O)O[C@]1(C(C)=O)CC[C@H]2[C@@H]3C=C(Cl)C4=CC(=O)CC[C@]4(C)[C@H]3CC[C@@]21C | 90.6%
COc1cccc(CCC(=O)c2cc3c(N)c(C(=O)Nc4cccc(Cl)c4C)sc3nc2C)c1 | 27%
COc1ccc(-c2cnc(N)nc2-c2ccc(OC)cc2O)cc1 | 93.4%
O=C1/C(=C/c2ccc(O)cc2)COc2ccc(-c3ccccc3)cc21 | 88.4%
COc1ccc(-c2nc3sccn3c2/C=C/C(=O)c2cc(OC)c(OC)c(OC)c2)cc1 | 46.6%
O=C1NC(=S)NC(=O)C1=Cc1cccc(C=C2C(=O)NC(=S)NC2=O)c1 | 101%
Cn1c(COC(=O)NCCn2ccnc2)nc2c(N3CCOCC3)nc(-c3ccccc3)nc21 | -93.9% (active)
NC(=O)CN1CCN(c2ccccc2Cl)CC1 | 113%
FC(F)(F)c1cccc(Oc2ccc(Nc3ncnc4ccc(OCCCN5CCOCC5)cc34)cc2Cl)c1 | 76.1%
c1ccc(Cn2nc3c(c2-c2ccccc2)-c2oncc2CC3)cc1 | 76.2%
CN1CCN(CCCOc2ccc3ncnc(Nc4ccc(Oc5cccc(C(F)(F)F)c5)c(Cl)c4)c3c2)CC1 | -75.7% (active)
COc1ccc(NC(=O)c2sc3nc(C)c(C(=O)c4ccc(OC)cc4)cc3c2N)cc1 | 46.1%
N#Cc1cc(-c2nc3ccccc3s2)c(=O)n(NS(=O)(=O)c2ccc(Cl)cc2)c1N | 88.2%
